Hits are enriched below; roughly 9.5% of the tested compounds scored in any of these assays.
Pf growth 96h: inhibits malaria parasite growth, 96 h; P. falciparum luciferase reporter growth, 96 h; Potency, µM (top dose mostly 28.7 µM), without a hit: at the highest dose activity change, negative = inhibition, usual class: inhibitors; AID 504834; 320,000 tested, 6.9% active; also: % is scaled to controls: 0 for no effect and ±100 for the full control effect
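Erythrocytes infected with luciferase-expressing P. falciparum were dispensed at 2% hematocrit and 0.05% parasitemia (final), then incubated with compounds 96 hours at 37 C in 5% CO2. Luminescence after detection reagent addition reported growth.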
RE007 growth inh: less growth of the S. pombe RE007 Vpr strain; S. pombe RE007 Vpr strain, BacTiter-Glo ATP luminescence, 24 h; Potency, µM (top dose mostly 92.2 µM), for the others: top-dose activity change, negative = less growth, most hits filed as inhibitors; 360,000 tested, 0.21% active; active = well fitted falling curve with a large enough effect; inconclusive = small, poorly fitted or top-dose-only effect; inactive = no such curve, though single readings can be large or run the other way; also: % is scaled to controls: 0 for no effect and ±100 for the full control effect; nearly all actives have a fitted effect of over 50% in size
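Fission yeast strain RE007, carrying one chromosomally integrated HIV-1 vpr copy, was seeded at OD 0.01 in PMG+AL medium with 23 nL pinned compound. After 24 h at 30 °C and 99% humidity, viability was read by BacTiter-Glo luminescence.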
SARS PLpro yeast: inhibitors of SARS-CoV papain-like protease in yeast. S. cerevisiae expressing SARS-CoV PLpro, growth rescue. Potency, µM (doses to about 32.9 µM), without a hit: at the highest dose activity, positive = growth rescue, actives largely listed as activators. 330,000 tested, 0.19% active. AID 485353; calls by dose curve; also: 0% is about no effect; nearly all actives have a fitted effect of over 55% in size
NS1 inh: inhibitors of influenza NS1 protein function. Potency, µM (titrated, usually from 46.1 µM), inactives show at the highest dose activity, positive = more growth. 270,000 tested, 0.4% active. AID 2326; calls by dose curve; also: actives are rising curves; nearly all actives have a fitted effect of over 50% in size
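S. cerevisiae expressing influenza A NS1, grown in glucose, washed, then diluted 1:100 into pH 6.0 -URA galactose medium with 23 nl compound. Growth recovery read as OD600; NS1-free strain serves as control.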
Pf growth 48h: P. falciparum growth inhibition at 48 hours (one generation); 310,000 tested, 5.9% active; Potency, µM (series often up to 28.7 µM), without a hit: at the top dose activity change, negative = inhibition, most hits filed as inhibitors; P. falciparum luciferase growth in erythrocytes, 48 h; AID 504832; also: % is scaled to controls: 0 for no effect and ±100 for the full control effect
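Parasite viability was followed by luminescence of a genomically integrated firefly luciferase. Cultures held 0.1% parasitemia at 2% hematocrit (final), incubated under 5% CO2 at 37 C.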
Starred values were filed as active, the others as inactive; i = inactive; ? = inconclusive; . = no result shown; [ ] = dose if it differs, or a comment. Unless noted, calls follow the shape of the dose curve; as a rule, active = well fitted inhibition curve with a large enough effect; inconclusive = small, poorly fitted or top-dose-only effect, or another doubt; inactive = no such curve, though single readings can be large or run the other way. Potency is read from the fitted curve at half-maximal effect.

SMILES	Pf growth 96h	RE007 growth inh	SARS PLpro yeast	NS1 inh	Pf growth 48h
O=C(CC12CC3CC(CC(C3)C1)C2)N1CCOCC1	.	18%	-4%	-3%	-14%
CCCCCc1ccc(OCCCC[n+]2ccc(C)cc2)c(CCCCC)c1	39%	?	-6%	-59%	0.47µM*
O=C(CSc1nc2ccccc2n1CC(=O)N1CCOCC1)N1CCCC1	?	2%	19%	7%[9.22 µM]	11%
C=C(C)c1cccc(C(C)(C)NC(=O)NC(c2ccccc2)c2ccc(OC)cc2)c1 (stereo unspecified)	12µM*	16%	8%	26%	?
Cc1cnc(CN(C)C(=O)c2ccc3oc(Cc4ccccc4)nc3c2)[nH]1	4.7µM*	3%	1%	-3%	-19%
COc1ccc([C@@H]2CC=C(C(=O)O)[C@H](c3ccc(Cl)cc3)N2S(=O)(=O)c2ccc(C)cc2)cc1OC	13µM*	0%	0%	.	?
CS(=O)(=O)N1CCC(C(=O)Nc2cc(Cl)c(Cl)cc2Cl)CC1	2.1µM*	10%	7%	8%	-9%
CN1CCc2c(sc3c2c(=O)n(-c2ccc(Cl)cc2)c2nncn32)C1	.	-16%	-3%	14%	-9%
CCCCCCCCCC[Si](C)(C)CCC(=O)NC(Cc1ccc(C)cc1)c1ccccc1 (stereo unspecified)	.	.	.	-3%	.
CCC(CC)Nc1ccc(C(CC(N)=O)NC(=O)Cc2cccc3ccccc23)cc1[N+](=O)[O-] (stereo unspecified)	?	10%	0%	-8%	40%
CC1Nc2ncnc(N3CCc4ccccc4C3)c2N(Cc2ccc(Br)cc2)C1=O (stereo unspecified)	6.6µM*	-30%	0%	.	2.1µM*
CC1CN(CC(O)COc2ccc(C#N)cc2)CCN1CC(O)COc1ccc(C#N)cc1 (stereo unspecified)	-6%	3%	-2%	2%	-7%
COc1ccc(-c2nc3ccccc3nc2-c2ccc(OC)c(OC)c2)cc1OC	-11%	-12%	-6%	4%	?
S=C(Nc1ccccc1)Nc1nc2ccccc2n1CCOc1ccc(Br)cc1	4%	4%	?	25%	3.3µM*
COc1ccc(Cl)cc1NC(=O)C(C)N1CCN(C/C=C/c2ccccc2)CC1 (stereo unspecified)	12µM*	1%	-1%	-3%	.
CCCc1cc(C(=O)Nc2cc(Br)ccc2O)no1	-17%	-14%	-4%	-41%	5.2µM*
COc1ccc(CC(=O)Nc2ccc(F)c(F)c2F)cc1S(=O)(=O)N1CCOCC1	?	7%	0%	.	12µM*
COc1ccc(C(=O)NC(=S)N2CC(C)OC(C)C2)cc1OC (stereo unspecified)	5.2µM*	-21%	1%	9%	-20%
CCCCn1c(O)c(/C(CC)=N/N2CCCCC2c2cccnc2)c(=O)[nH]c1=S (stereo unspecified)	2.9µM*	-4%	-11%	14%	9.3µM*
Cc1cccc(/C(N)=N/OC(=O)N2c3ccccc3Sc3ccccc32)c1	6.6µM*	-29%	-36%	-155%	?
O=C(c1cc(F)ccc1F)C1CCCN(C(=O)c2ccc(F)cc2Cl)C1 (stereo unspecified)	1.2µM*	-1%	-1%	-1%	-13%
CC(C)NC(=O)CN(C(=O)CCC(=O)Nc1nccs1)c1ccc2c(c1)OCO2	13µM*	-7%	8%	5%	20%
COc1ccccc1/C=C1\N=C(C(C)(C)C)OC1=O	40%	-15%	-1%	1%	21%
CCOC(=O)N1CCC(NC(=O)c2oc3c(c2C)-c2[nH]ncc2CC3)CC1	8.3µM*	-12%	2%	16%	.
Nc1ncnc2c1ncn2[C@H]1O[C@@H](C(=O)O)[C@@H](O)[C@H]1O	.	.	.	-10%	.
SMILES	Pf growth 96h	RE007 growth inh	SARS PLpro yeast	NS1 inh	Pf growth 48h
Cc1cc(Cl)c(S(=O)(=O)NC(C(=O)O)C(C)C)cc1OCC(=O)NC1CCCCC1 (stereo unspecified)	47%	26%	-5%	2%	.
Cc1c(C(N)=O)sc2nc(-c3ccccc3)cn12	10µM*	21%	3%	-10%	98%
O=C(NCc1ccco1)C1CCCN1C(=O)Nc1ccc(Br)cc1 (stereo unspecified)	-29%	-10%	3%	5%	-2%
CCOc1ccc(CN(CCO)CCO)cc1C(=O)OC	2.1µM*	0%	3%	-2%	8%
CN(C)c1nc(NC(C)(C)C)nc(NC(C)(C)C)n1	33%	32%	2%	.	15µM*
COc1ccc(C(=O)OCC(=O)c2ccc3c(c2)NC(=O)CO3)cc1S(=O)(=O)N1CCOCC1	.	10%	0%	.	.
CC(=O)N1CCN(Cc2nc(C(c3ccccc3)c3ccccc3)no2)CC1	?	14%	3%	-1%	?
COC(=O)c1ccc(C2c3[nH]c4ccccc4c3C[C@H]3C(=O)N(C)CC(=O)N23)cc1 (stereo partly specified)	?	10%	3%	-3%	?
CC(=O)Nc1ccc(S(=O)(=O)N(Cc2ccccc2)C(C)C)cc1	?	27%	0%	-21%	-9%
OCCNc1ncnc2nc[nH]c12	.	.	.	13%	.
COc1ccc(CCNC(=O)Nc2nc(C(N)COCc3ccccc3)cs2)cc1OC (stereo unspecified)	.	11%	.	.	.
Cc1c(C)n(Cc2ccccc2)c2ccc(C(=O)NCCCN3CCOCC3)cc12	32%	9%	6%	-3%	-19%
C=CCNc1ncnc2c1ncn2[C@H]1CN(CCc2ccccc2)C[C@@H](CO)O1	.	7%	.	.	.
O=C(NCCc1nnc2ccc(SCC(=O)N3CCCC3)nn12)c1ccccc1	-12%	-9%	5%	3%	-11%
O=C(CSc1nc(-c2ccccc2)cc(C(F)(F)F)n1)NCc1cccs1	-11%	19%	-3%	3%	0%
COc1ccc(OCc2cc(C(=O)NC3CCOC(C)(C)C3)no2)c2ccccc12 (stereo unspecified)	1.2µM*	.	-9%	-3%	9.3µM*
COc1ccc(C(=O)CN2C(=O)c3ccccc3S2(=O)=O)cc1Br	?	7%	9%	?	-20%
CCc1nn(CC(=O)NCc2cccnc2)c(=O)c2cc3occc3n12	10µM*	-7%	4%	20%	24%
COc1ccc(S(=O)(=O)N(Cc2ccccc2)c2ccccc2C(=O)Nc2ccccc2C(=O)NCc2ccco2)cc1	i	23%	-9%	9%	13µM*
COC(=O)CCCC(=O)N1CCC(n2nccc2NC(=O)CCOc2ccccc2)CC1	?	1%	0%	-3%	24%

From PubChem
